Out of some 310,000 compounds screened, about 17,000 (5.5%) were called active. Not shown: some 11% with an inconclusive outcome. Calls follow the shape of the dose curve; as a rule, active = well fitted inhibition curve with a large enough effect; inconclusive = small, poorly fitted or top-dose-only effect, or effect the other way; inactive = no such curve, though single readings can be large or run the other way. The sample as a whole holds a higher share of actives than the screen did.
Target: Nuclear receptor ROR-gamma (Mus musculus) (UniProt P51450)
Test: qHTS for inhibitors of ROR gamma transcriptional activity; also: nearly all actives have a fitted effect of over 60% in size
Conditions: Drosophila S2 Gal4-RORgamma UAS-luciferase reporter, 20 h; series mostly up to 53.6 µM; activity change, negative = inhibition: at the top concentration
Text: NIH Molecular Libraries Probe Production Network [MLPCN] NIH Chemical Genomics Center [NCGC] MLPCN Grant: R03 DA026211-01 Assay Provider: Dan Littman, New York University Assay Overview: The retinoic acid-related orphan receptor (ROR) gamma is a transcription factor that has a central role in the differentiation of Th17 cells, a subset of T helper cells that secrete the inflammatory cytokines IL-17, IL-17F, and IL-22. Th17 cells have been implicated in graft versus host disease, autoimmune disease and asthma. ROR gamma is induced in naive T helper cells in the presence of TGF-beta combined with IL-6, IL-21, or IL-23, and thereafter directs the expression of the Th17 lineage cytokines. To study the mechanism of action of ROR gamma, an insect cell-based assay was screened. This Drosophila Schneider cell line was stably transfected with two vectors: a gene expressing a fusion of the Gal4 DNA binding domain and ROR gamma transactivation domain under the control of the metallothionine promoter and a Photinus luciferase reporter regulated by the Gal4 binding site enhancer, UAS. […] Small molecule inhibitors of ROR gamma activity are detected by a decrease in luciferase reporter activity.
Assay Protocol Summary: For screening, 600 cells in 4 uL/well were dispensed into white solid 1536-well plates (Grenier) using a solenoid-based dispenser. Following transfer of 23 nL compound or DMSO vehicle by a pin tool, the plates were incubated 1 hr at ambient temperature, and 1 uL/well copper sulfate (700 uM final concentration) was added. The plates were centrifuged 15 s at 1000 RPM and incubated 20 hr at ambient temperature. After addition of 1.5 uL Photinus luciferase detection reagent, the plates were incubated 10 min at ambient temperature and then read by an ViewLux (Perkin Elmer) to detect luminescence. Keywords: NIH Roadmap, MLPCN, MLI, MLSMR, qHTS, NCGC, qHTS, nuclear hormone receptor, retinoic acid-related orphan receptor, ROR gamma
% is scaled to controls: 0 for no effect and ±100 for the full control effect; potency is read from the fitted curve at half-maximal effect.

Sequence of Nuclear receptor ROR-gamma (Mus musculus) (P51450 whole entry, looked up): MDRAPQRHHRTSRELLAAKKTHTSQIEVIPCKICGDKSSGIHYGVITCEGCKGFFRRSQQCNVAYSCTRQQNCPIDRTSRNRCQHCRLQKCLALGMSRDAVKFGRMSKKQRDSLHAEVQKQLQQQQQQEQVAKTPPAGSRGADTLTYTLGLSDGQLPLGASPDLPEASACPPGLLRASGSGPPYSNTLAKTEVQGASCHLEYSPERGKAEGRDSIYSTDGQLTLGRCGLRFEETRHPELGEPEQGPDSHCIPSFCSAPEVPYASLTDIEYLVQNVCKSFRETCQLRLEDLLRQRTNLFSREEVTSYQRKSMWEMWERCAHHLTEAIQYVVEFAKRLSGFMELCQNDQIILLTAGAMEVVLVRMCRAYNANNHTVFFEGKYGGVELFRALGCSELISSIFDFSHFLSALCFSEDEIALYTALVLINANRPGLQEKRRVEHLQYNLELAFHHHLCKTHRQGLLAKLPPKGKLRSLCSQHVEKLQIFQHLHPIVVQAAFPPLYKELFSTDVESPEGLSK

| Compound | activity change, negative = inhibition | Potency |
| --- | --- | --- |
| CC1(C)Cc2c(sc(NC(=O)C(=O)NCC3CCCO3)c2C(=O)O)CO1 (stereo not drawn) | -26% (inactive) |  |
| Cc1ccc(N(NC(=O)C(C)(C)O)C(=O)c2ccccc2)cc1C | -4.04% (inactive) |  |
| Cc1ccnc(SCC(N)=O)n1 | 9.61% (inactive) |  |
| COC(=O)c1ccccc1NC(=S)NC(=O)c1ccccc1F |  | 12.6 µM (active) |
| C/C(=N\NC(=O)C(N)=O)c1ccc2c(c1)OCCO2 | 28.9% (inactive) |  |
| COc1ccc(CCNC(=O)CN2C(=O)CCSc3ccccc32)c(OC)c1 | -12.6% (inactive) |  |
| NS(=O)(=O)c1ccc(CCNC(=O)c2nc(CS(=O)(=O)c3ccc(Cl)cc3)no2)cc1 | 6.38% (inactive) |  |
| CC(CC(=O)N1CCN(c2ccccc2)CC1)S(=O)(=O)c1ccc2c(c1)NC(=O)CS2 (stereo not drawn) | 26.3% (inactive) |  |
| C=CCn1c(SCC(=O)CC(=O)OCC)nc2cc(C(=O)N3CCC(C(N)=O)CC3)ccc2c1=O | 15% (inactive) |  |
| COc1ccc(-c2cc(=O)oc3cc(OC(C)C(=O)NCC4CCC(C(=O)O)CC4)ccc23)cc1 (stereo not drawn) | 10.8% (inactive) |  |
| O=C(NC(=S)NC1CCS(=O)(=O)C1)c1cccc([N+](=O)[O-])c1 (stereo not drawn) | -27.1% (inactive) |  |
| Cc1cccc(OCC(=O)Nc2ccccc2F)c1 | -0.216% (inactive) |  |
| Cc1cccc(NC(=O)COC(=O)CCc2ccccc2)c1C | -18.4% [at 1.91 µM] (inactive) |  |
| COc1ccc2nc(Nc3nc(-c4ccncc4)cs3)sc2c1 | -43% (inactive) |  |
| COc1cc(C(=O)NCCOC(=O)c2cccc(N(C)C)c2)cc(OC)c1OC | 0.0134% (inactive) |  |
| CCc1cccc(NC(=O)CCCN2C(=O)C(c3ccccc3)Oc3cccnc32)c1 (stereo not drawn) | 18% (inactive) |  |
| Cc1cc(-c2ccc(C)c(S(=O)(=O)NCCCN(Cc3ccccc3)C(C)C)c2)on1 | -8.59% (inactive) |  |
| COc1cccc(C(=O)Nc2nc3ccc(S(C)(=O)=O)cc3s2)c1 |  | 7.94 µM (active) |
| COc1cc2c(cc1OC)CN(CC(=O)Nc1ccc(F)cc1)CC2 | -11.1% (inactive) |  |
| CC(C)=C(NC(=O)c1ccccc1)C(=O)N/N=C(\C)c1ccccc1O |  | 0.891 µM (active) |
| CCN1N=C(c2ccccc2)CCC1=O | -3% (inactive) |  |
| COc1cccc(NC(=O)c2ccccc2N(Cc2ccccc2)S(C)(=O)=O)c1 | 1.83% (inactive) |  |
| Brc1cc(/C=N/n2cnnc2)oc1Br | 37.3% (inactive) |  |
| CCCCCc1ccc(-c2ccc(C(=O)O)cc2)nc1 |  | 6.31 µM (active) |
| COc1ccccc1N1CC(O)=C(c2nc3ccccc3s2)C1=N | -40.9% (inactive) |  |
| CN(C)/N=C/c1cc(Cl)cc([N+](=O)[O-])c1O |  | 11.2 µM (active) |
| Cc1ccc(C(=O)Nc2ccc(NC(=O)c3cccs3)cc2)c(C)c1 | -39.8% (inactive) |  |
| CCCC(=O)Nc1nnc(-c2ccccc2)o1 |  | 7.94 µM (active) |

Source: PubChem BioAssay AID2551 (National Center for Advancing Translational Sciences (NCATS), 2010)
